The list is not random: actives were taken first. Their share in the collection is about 2.8%.
MITF act – activators of MITF-driven TRPM1 promoter reporter, primary screen, cell-based, SK-MEL-5, luciferase, single point. activation, % at 12.5 µM. SK-MEL-5 TRPM1-promoter luciferase, 24 h; % of positive control, neutral wells = 0. AID 588334, 2011. 0.75% of 300,000 active;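 active = mean activation of at least 80% with every replicate also reaching 80%; inconclusive = mean reaches 80% but some replicate falls short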;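 also: 0% = neutral control wells and 100% = parthenolide positive control wells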
Wnt bcat act – Wnt/beta-catenin pathway activators, primary screen, cell-based, plate reader, single point | Wnt/beta-catenin reporter cell assay, activator | 1.2% of 300,000 active | activation, % at 9.35 µM; in the data active = activation above about 30%, passing the limit was not always enough; inconclusive = no clear call, values can overlap the other calls;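 also: 0% = neutral control wells and 100% = positive control wells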
GAA850 FXN act – FXN promoter activators, primary screen, cell-based, luciferase luminescence, HEK293 lucGAA850. HEK293 lucGAA850 FXN promoter luciferase reporter, 24 h; percent of 10 µM SAHA response. activation, % at 6 µM. 0.56% of 360,000 active. AID 540364, 2011;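 active = activation above the average of all compounds screened plus 3 SD, cutoff fixed separately per campaign, cut at about 7.5% in these data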;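 also: 0% = DMSO wells and 100% = 10 µM SAHA wells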
esBAF inh – Bmi1 luciferase reporter increase in mESCs, primary screen, esBAF inhibitor project, mouse ES cells, Bmi1 luciferase knock-in, single point | 2% of 350,000 active | 24 h; 100% = twice the neutral-well signal | reporter increase, % at 12.5 µM; in the data active = activation above about 40%; inconclusive = no clear call, values can overlap the other calls;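 also: 0% = median of the plate's neutral control wells and 100% = double that signal; a rise in the Bmi1 reporter signal indicates esBAF inhibition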
Numbers without * were called inactive; ? = inconclusive; / = not tested or not shown.

SMILES | MITF act | Wnt bcat act | GAA850 FXN act | esBAF inh
CCOc1ccc(NC(=O)CCCCn2c(=O)[nH]c3ccsc3c2=O)cc1 | 9 | 37* | 1 | 4
Cc1ccc2c(c1)COc1c3ccc(C(=O)O)cc3nn1-2 | -68 | -1 | 0 | 2
CCOc1ccccc1-n1nnnc1SCC(=O)OC | 2 | -1 | 0 | 10
Cc1cc(Cl)cc2sc(NC(=O)c3ccco3)nc12 | 88* | / | 2 | 17
Cc1cc(C)c2nc(N3CCC(C(=O)N4CCN(c5ncccn5)CC4)CC3)sc2c1 | -5 | / | 1 | 1
Cc1ccc(OCC(=O)Nc2ccc(O)c(-c3nc4ccccc4o3)c2)cc1 | -45 | -9 | 1 | 54*
Cn1cc(CNC(=O)c2ccc3nc(Cc4ccccc4F)oc3c2)cn1 | 84* | 13 | 3 | /
CCOc1ccc2oc(C(=O)Nc3ccc4c(c3)OCO4)c(C)c2c1 | 90* | 2 | 4 | /
C[C@@H]1CCCCO[C@@H](CN(C)Cc2ccccc2)[C@@H](C)CN([C@H](C)CO)C(=O)c2cc(NC(=O)Nc3ccc(C(F)(F)F)cc3)ccc2O1 | / | / | / | -5
N#Cc1ccccc1OCC(=O)N1N=C(c2cccs2)CC1c1ccco1 (configuration not stated) | 26 | 14 | 3 | 70*
C[C@H]1CN([C@@H](C)CO)C(=O)Cc2cc(NC(=O)Nc3ccc(F)cc3)ccc2O[C@H]1CN(C)Cc1ccc(Oc2ccccc2)cc1 | / | / | / | -1
O=C(CSC(=S)N1CCSCC1)c1ccccc1 | 57 | 22 | 5 | /
COc1ccc(C(=O)Nc2cnc(NC(=O)c3cccs3)cc2C)cc1 | 14 | 6 | 4 | 47*
C[C@H]1CN([C@@H](C)CO)C(=O)Cc2cc(N(C)C)ccc2O[C@@H]1CN(C)C(=O)Nc1ccc2c(c1)OCO2 | / | / | / | 0
CN(C)/C=C/C(=O)/C=C/c1ccc(Cl)cc1 | 47 | 71* | 4 | /
O=C(C#Cc1ccccc1)c1ccccc1 | / | -11 | 9.3* | -69
O=C(C[C@H]1CC[C@H](NC(=O)Cc2ccccn2)[C@@H](CO)O1)NCCc1ccccc1 | / | / | / | -2
CCOC(=O)c1ccc(NC(=O)N2CCc3ccccc32)cc1 | 73 | 40* | 1 | 68*
O=C(c1ccc2nc[nH]c2c1)N1CCN(c2cccc(C(F)(F)F)c2)CC1 | 14 | 3 | 0 | /
CO[C@H]1CN(C)C(=O)c2cc(NC(=O)Nc3ccc(Cl)cc3)ccc2OC[C@H](C)N(C)C[C@H]1C | / | / | / | 0
CC(C)Nc1ncnc2c1cnn2-c1ccccc1 | / | 53* | 3 | 12
C[C@@H]1CN([C@@H](C)CO)C(=O)c2cc(-c3cccc(F)c3)cnc2O[C@@H]1CN(C)C(=O)C1CCCCC1 | / | / | / | 2
CCOC(=O)CC1=NN(c2ccccc2)C(=O)C1 | -4 | -1 | 3 | /
COC(=O)C[C@@H]1CC[C@@H](NS(=O)(=O)c2ccccc2F)[C@H](CO)O1 | / | / | / | 4
CC(=O)n1nc(-c2ccccc2)cc1-c1ccccc1 | 53 | 64* | 6 | /
SMILES | MITF act | Wnt bcat act | GAA850 FXN act | esBAF inh
COc1ccc(-c2nc(SC)n(C(=O)c3ccco3)n2)cc1 | 29 | / | 5 | /
O=C(Nc1ccc(CSc2ccccc2)cc1)c1ccco1 | 59 | 29 | 7 | 52*
COc1ccc(NC(=O)c2cc3ccccc3o2)cc1 | 55 | 4 | 7 | 58*
CCc1ccc(C(=O)COC(=O)c2cccs2)cc1 | ? | 62* | 6 | 34
Cc1ccnc(SCc2cc(=O)c(OC(=O)c3ccc(Br)o3)co2)n1 | 0 | 51* | 3 | /
CCCOc1ccc2c3c(c(=O)oc2c1)CCCC3 | 32 | / | 3 | 48*
O=C(CSc1nc2ccccc2[nH]1)NCc1ccccc1 | / | 18 | 2 | 43*
O=C([C@@H]1[C@@H](CO)[C@@H]2Cn3c(ccc(-c4cccnc4)c3=O)[C@H]1N2Cc1ccncc1)N1CCOCC1 | / | / | / | -1
O=C(C[C@H]1CC[C@@H]2[C@H](COC[C@H](O)CN2S(=O)(=O)c2ccc(F)cc2)O1)N[C@H]1CCN(Cc2ccccc2)C1 | / | / | / | -10
Cc1ccc(C)c(NC(=O)[C@@H]2CCCN2S(=O)(=O)c2ccccc2F)c1 | 0 | -7 | 1 | 17
O=C(CCSCc1ccccc1F)NCCc1ccccc1 | 6 | 38* | 0 | 5
Cn1c(NC(=O)c2ccccc2F)c(-c2cccs2)c(=O)c2ccccc21 | -3 | 33* | 1 | /
COC(=O)c1cc2c(s1)-c1ccc(OC)cc1CC2 | 54 | 67* | 4 | /
C[C@H](CO)N1C[C@H](C)[C@H](CN(C)C(=O)c2ccc3c(c2)OCO3)Oc2cc(-c3cncnc3)ccc2S1(=O)=O | / | / | / | 4
CCc1ccc2c(c1)C(=O)c1ccccc1C2=O | 35 | 74* | 8 | /
O=C(Nc1nc(-c2ccccn2)cs1)C12CC3CC(CC(O)(C3)C1)C2 | 41 | 40* | 3 | /
Cc1ccc(OCc2cc(C(=O)N(C)Cc3cnn(C)c3)no2)cc1C | / | -1 | 1 | 46*
Cc1ccc(-c2noc(-c3ccccc3C(=O)N3CCCC3)n2)cc1 | 6 | / | 2 | 38
CSc1nnc(-c2ccc(Cl)cc2Cl)o1 | 51 | / | 2 | 51*
COc1ccccc1-c1ccc2c(c1)[C@@H]1[C@@H](CCN1S(=O)(=O)c1ccccc1F)[C@H](CO)N2 | / | / | / | -1
Cc1ccc(Nc2nc(C)cs2)cc1 | 55 | 58* | 4 | 20
O=C(N/N=C/c1ccsc1)c1ccc2c(c1)OCO2 | 86* | 14 | 3 | 49*
CCCC(=O)Nc1ccc2c(c1)C(=O)N(C)C[C@@H](OC)[C@@H](C)CN(Cc1ccc(-c3ccccn3)cc1)[C@H](C)CO2 | / | / | / | 12
O=C(C[C@H]1C=C[C@@H](NC(=O)Nc2cc(F)ccc2F)[C@H](CO)O1)Nc1ccc(-c2ccccc2)cc1 | / | / | / | 19
COc1ccc(OC)c(/C=C/C(=O)Nc2ccc(OC)nc2)c1 | 14 | 0 | 2 | /
SMILES | MITF act | Wnt bcat act | GAA850 FXN act | esBAF inh
C[C@H](CO)N1C[C@H](C)[C@H](CN(C)Cc2ccc(C(=O)O)cc2)Oc2c(NC(=O)Nc3ccccc3)cccc2C1=O | / | / | / | 3
O=C(Nc1cccc(F)c1)NC1CCCCC1 | 24 | / | 3 | 26
CCC(=O)Nc1ccc2oc(-c3ccccc3Br)nc2c1 | 130* | / | 1 | 59*
C=CCOc1c(CNc2ccc(C(=O)O)cc2)cccc1OC | -1 | 3 | 3 | /
O=C(Nc1ccc2c(c1)CCC2)Nc1ccccc1F | 108* | 27 | 2 | 5
CCOC(=O)c1nn(-c2ccc(C)cc2)cc1O | 73 | / | 6 | 3

From PubChem BioAssay
